High-throughput results from PubChem BioAssay.
This is a sample that favours compounds with a hit; in the whole collection about 5.7% have one here.
rCAG RNA binder: binds r(CAG) RNA repeats; r(CAG) RNA repeat, TO-PRO-1 dye displacement fluorescence; inhibition, % at 3 µM; hit rate 1.3% among 370,000; AID 651821;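 active = inhibition above the plate cutoff, the mean of all test compounds on that plate plus 3 SD, cut at about 35% in these data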;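 also: 0% = DMSO alone and 100% = 100 µM mitoxantrone as full dye displacement; higher means more dye released from RNA so lower well fluorescence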
Myeloid diff 2: myeloid differentiation induction; ER-HoxA9 myeloid progenitors, lysozyme-GFP differentiation, flow cytometry; calls only at 10 µM; hit rate 1% among 360,000; AID 624256;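 active = normalized GFP-positive differentiation at or above the plate's own cutoff, the solvent-only control mean plus 3 SD; inconclusive = no clear call, values can overlap the other calls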;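 also: cells exposed to compound for four days before flow analysis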
GRIN3A LBD mod: NR3A (human) ligand-binding domain modulation | NR3A LBD differential scanning fluorimetry, Tm shift; 0% = protein alone, 100% = glycine-bound protein | Tm shift relative to glycine control, % at 25 µM | hit rate 2.5% among 340,000;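 active = melting temperature shift of at least 10% of the positive control shift, at one fixed dose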
FAS-TE inh: blocks the thioesterase domain of human fatty acid synthase | P49327 | recombinant FAS-TE, OMFH fluorogenic substrate, fluorescence endpoint | inhibition, % at 15 µM | hit rate 0.67% among 360,000;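 active = compounds whose normalised, plate-corrected inhibition of enzyme fluorescence in the single-dose primary screen is 50% or more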;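 also: 0% = DMSO with enzyme and 100% = substrate without enzyme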
MPTP block: inhibitors of mitochondrial permeability transition pore. inhibition, % at 10 µM. hit rate 1.4% among 360,000. isolated mouse mitochondria, Ca2+ swelling absorbance, 30 min;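 active = inhibition of 50% or more, scaled per plate between neutral and stimulator controls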;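 also: 0% = DMSO wells given calcium and 100% = 1 mM EGTA wells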
FAS-TE conf: confirmation of human fatty acid synthase thioesterase inhibitors; shares compounds with FAS-TE inh; inhibition, % at 15 µM; recombinant FAS-TE, OMFH fluorogenic substrate, fluorescence; hit rate 45% among 2,300;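 active = compounds inhibiting the enzyme by at least 50% at 15 µM in any one of the replicates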;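 also: 0% = enzyme with DMSO only and 100% = wells lacking enzyme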
MPTP counter: mitochondrial membrane potential, counter-screen; AID 624504; shares compounds with MPTP block; isolated mitochondria, Rhodamine 123 fluorescence; hit rate 78% among 5,000; inhibition, % at 10 µM; in the data active = inhibition above about 22%;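 also: 0% = DMSO vehicle and 100% = positive control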
MPTP swell DR: dose response confirmation of mitochondrial permeability transition pore inhibitors | shares compounds with MPTP block | isolated mitochondria swelling, absorbance | IC50, µM | hit rate 58% among 780 | AID 651561; in the data active = IC50 below about 20 µM
MPTP counter DR: active in counter-screen for permeability transition pore inhibitors | shares compounds with MPTP block | isolated mitochondria counterscreen, fluorescence read-out | IC50, µM | hit rate 49% among 780; in the data active = IC50 below about 80 µM
An asterisk follows results filed as active; i = inactive; ? = inconclusive; / = no result given.

SMILES	rCAG RNA binder	Myeloid diff 2	GRIN3A LBD mod	FAS-TE inh	MPTP block	FAS-TE conf	MPTP counter	others
O=C(NNC(=O)C1CC1)c1ccccc1[N+](=O)[O-]	-3.0	i	-0.9	-6.5	-1.4	/	/
Cc1ccc([N+](=O)[O-])cc1NC(=O)C(Sc1ccccc1)c1ccccc1 (stereo not drawn)	2.6	i	3.0	81.5*	94.3*	85.2*	78.8*
O=C(O)CCCNc1c(C(=O)Nc2ccc(Cl)cc2)cc([N+](=O)[O-])cc1[N+](=O)[O-]	25.9	i	-0.7	74.0*	87.7*	81.1*	93.7*
CC(=O)Nc1ccc(-c2csc(Nc3ccc(S(N)(=O)=O)cc3)n2)cc1	9.8	i	-3.7	-4.0	-1.1	/	/
CN(CC(=O)Nc1ccc(Cl)c(Cl)c1)C(=O)C12CC3CC(CC(C3)C1)C2	0.2	i	5.6	54.1*	64.2*	19.2	82.5*
CCOc1ccc(C2C(C#N)=C(N)N3C(=C2C#N)Sc2ccccc23)cc1 (stereo not drawn)	/	i	-10.3	-11.8	0.1	/	/
C=CCN1C(=O)[C@@H](CC(=O)NCc2cccc3ccccc23)[C@]2(C(=O)OCC)CCCCC/C=C/12	2.9	/	/	/	/	/	/
COC(=O)[C@]12C[C@H](CC(=O)N3CCC(c4ccccc4)CC3)C(=O)N(CCC3=CCCCC3)C1=C[C@H](C1CCCC1)O[C@@H]2C	6.0	/	/	/	/	/	/
CCNC(=O)N(C)[C@H]1C[C@@H](c2ccccc2)N(C(C)=O)C[C@H]1CO	0.9	/	/	/	/	/	/
O=C(CSc1nc2nc(-c3cccs3)cc(C(F)(F)F)c2c(=O)[nH]1)Nc1c(F)c(F)c(F)c(F)c1F	13.0	i	21.9*	50.2*	55.0*	26.0	70.0*
O=C(Nc1ccc(OC(F)(F)F)cc1)Nc1cccc([N+](=O)[O-])c1	18.7	?	13.0*	73.4*	74.7*	48.6*	64.2*
Cc1ccnc(N=Cc2nc(-c3ccccc3Br)oc2O)c1	1.3	i	-10.1	24.8	1.7	/	/
COC(=O)[C@H](CC(C)C)N(CCCc1cn(Cc2ccccc2)nn1)S(=O)(=O)c1ccccc1Br	3.2	/	/	/	/	/	/
Cc1ccc2nc(SCC(=O)Nc3ccc(F)c([N+](=O)[O-])c3)[nH]c2c1	13.1	i	9.0	62.1*	87.6*	68.4*	76.2*
CCN(C[C@H]1N[C@@](Cc2ccccc2)(C(=O)OC)[C@H]2C(=O)N(Cc3ccccc3)C(=O)[C@@H]12)C(=O)Nc1ccc(C(F)(F)F)cc1	2.9	i	7.8	61.9*	79.5*	16.7	104.7*
O=C(Nc1ccc(Cc2ccncc2)cc1)c1ccc(Cl)c([N+](=O)[O-])c1	0.5	i	-7.2	55.7*	53.9*	62.5*	75.2*
Cc1cc(Br)ccc1NC(=O)C(C)c1ccc([N+](=O)[O-])cc1 (stereo not drawn)	7.0	i	-8.8	55.6*	54.5*	51.4*	68.9*
Cc1ccc(NC(=O)Cn2cnc3c(nnn3Cc3ccc(F)cc3)c2=O)cc1	-2.8	i	-0.8	0.5	1.3	/	/
C/C(=N/NC(=O)c1ccncc1)c1c[nH]c2ccccc12	0.2	i	3.6	-10.4	0.2	/	/
COc1ccc(NC(=O)c2ccc(-n3cccn3)c([N+](=O)[O-])c2)cc1	4.7	i	0.3	5.7	-2.8	/	/
COc1cccc(-c2ccc(CC[C@H]3O[C@H]4CC[C@H](CO)O[C@H]4C[C@H]3NS(C)(=O)=O)cc2)c1	2.1	/	/	/	/	/	/
O=[N+]([O-])c1ccc(Sc2n[nH]c(-c3ccc(Cl)cc3Cl)n2)nc1	7.0	i	-6.4	62.8*	90.4*	59.9*	0.2	MPTP swell DR=19.8*;MPTP counter DR=5.76*
Cc1ccc(NC(=S)NCc2ccccc2)cc1[N+](=O)[O-]	9.7	i	-11.2	64.2*	98.6*	38.2	91.2*
CCc1ccc(S(=O)(=O)c2nnn3c2nc(NCCNC(C)=O)c2ccccc23)cc1	3.1	i	-5.7	76.7*	64.9*	78.9*	43.1*
C=CCN(CC=C)C[C@@H]1CSCCS(=O)(=O)N1	3.0	/	/	/	/	/	/
